From PubChem BioAssay (NCATS)
Results filed as inconclusive are left out. Activity calls are given as the source filed them. Calls come from the whole dose curve; as a rule, active = well fitted inhibition curve with a large enough effect; inconclusive = small, poorly fitted or top-dose-only effect; inactive = flat fitted curve, though single readings scatter.

system: 3D7; experiment: qHTS profiling for inhibitors of Plasmodium falciparum proliferation (AID 504749); note: nearly all actives have a fitted effect of over 60% in size;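 for activity, negative = inhibition: 0% = DMSO vehicle and full inhibition = artemisinin control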; details: P. falciparum in erythrocytes, SYBR Green DNA, 72 h; series mostly up to 12.8 µM; activity, negative = inhibition: at the top concentration
Outline: (§1)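 P. falciparum-infected erythrocytes (0.3% parasitemia, 2.5% hematocrit final) were exposed to compounds for 72 h at 37 C in 5% CO2, then lysed with SYBR Green buffer overnight at room temperature; parasite DNA fluorescence was normalized to artemisinin and DMSO controls.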
Potency is the fitted concentration of half-maximal effect.

activity, negative = inhibition, inactive:
CC1(C)S[C@H]2C(NC(=O)[C@@H](N)c3ccc(O)cc3)C(=O)N2[C@@H]1C(=O)O (stereo partly specified) 5.14% [at 28.7 µM]
CN(C)CCc1c[nH]c2ccc(CC3COC(=O)N3)cc12 (stereo unspecified) 0.558% [at 28.7 µM]
C[C@@]12CCC(=O)C=C1C=CC1C2CC[C@]2(C)C1CC[C@@]21CCC(=O)O1 (stereo partly specified) -17.7% [at 28.7 µM]
CC(C)Oc1ccc2c(=O)cc(-c3ccccc3)oc2c1 -13.5% [at 28.7 µM]
CC(=O)O[C@@]1(C(C)=O)CCC2C3CC(C)C4=CC(=O)CC[C@@]4(C)C3CC[C@]21C (stereo partly specified) 0.776% [at 28.7 µM]
N[C@@H]1C(O)OC(CO)C(O)C1O (stereo partly specified) -11.5% [at 28.7 µM]
C=Cc1c(C)/c2[n-]/c1=C\c1[n-]c(c(CC)c1C)/C=c1\[n-]c3c(c1C)C(=O)C(C(=O)[O-])C=3c1[n-]c(c(C)c1CCC(=O)[O-])\C=2.[Cu].[Na+].[Na+] (stereo unspecified) -25.3% [at 28.7 µM]
CC(=O)[C@]1(O)CCC2C3C=C(Cl)C4=CC(=O)C5CC5[C@@]4(C)C3CC[C@]21C (stereo partly specified) 2.86% [at 28.7 µM]
C[C@@]12C=CC(=O)C=C1CCC1C3CC(O)[C@@](O)(C(=O)CO)[C@]3(C)CC(O)[C@]12F (stereo partly specified) 0.358% [at 28.7 µM]
CCC1OC(=O)C(C)[C@@H](O[C@H]2C[C@@](C)(OC)C(O)C(C)O2)C(C)[C@@H](O[C@@H]2OC(C)CC(N(C)C)C2O)[C@@](C)(O)CC(C)C(=O)[C@@H](C)C(O)[C@]1(C)O (stereo partly specified) 8.07% [at 28.7 µM]
CC1C2CCC3C4CC=C5CC(N(C)C)CC[C@@]5(C)C4CC[C@@]32CN1C (stereo partly specified) 1.94% [at 28.7 µM]
CCC(C)C(=O)OC1CC(O)C=C2C=CC(C)C(CCC(O)CC(O)CC(=O)O)C21 (stereo unspecified) -13.7% [at 28.7 µM]
OCC1OC(n2cnc3c(=S)nc[nH]c32)C(O)C1O (stereo unspecified) -18.6% [at 28.7 µM]

Potency, active:
NC(CCC(=O)N[C@@H](CS)C(=O)NCC(=O)O)C(=O)O (stereo partly specified) 6.31 µM

system: 7G8; experiment: as above; details: P. falciparum in erythrocytes, SYBR Green DNA, 72 h; series mostly up to 12.8 µM; activity, negative = inhibition: at the top concentration
Outline: as §1

activity, negative = inhibition, inactive:
CC1(C)S[C@H]2C(NC(=O)[C@@H](N)c3ccc(O)cc3)C(=O)N2[C@@H]1C(=O)O (stereo partly specified) -3.93% [at 28.7 µM]
CC(C)Oc1ccc2c(=O)cc(-c3ccccc3)oc2c1 -16.5% [at 28.7 µM]
N[C@@H]1C(O)OC(CO)C(O)C1O (stereo partly specified) -11.5% [at 28.7 µM]
C[C@@]12C=CC(=O)C=C1CCC1C3CC(O)[C@@](O)(C(=O)CO)[C@]3(C)CC(O)[C@]12F (stereo partly specified) -11.3% [at 28.7 µM]
CCC1OC(=O)C(C)[C@@H](O[C@H]2C[C@@](C)(OC)C(O)C(C)O2)C(C)[C@@H](O[C@@H]2OC(C)CC(N(C)C)C2O)[C@@](C)(O)CC(C)C(=O)[C@@H](C)C(O)[C@]1(C)O (stereo partly specified) -8.06% [at 28.7 µM]

Potency, active:
NC(CCC(=O)N[C@@H](CS)C(=O)NCC(=O)O)C(=O)O (stereo partly specified) 0.708 µM
CCCCCCCCCc1ccc(OCCOCCOCCOCCOCCOCCOCCOCCOCCO)cc1 12.6 µM
CC(=O)O[C@@]1(C(C)=O)CCC2C3CC(C)C4=CC(=O)CC[C@@]4(C)C3CC[C@]21C (stereo partly specified) 7.94 µM
CC(=O)OCC(=O)[C@@]12OC3(CCCC3)OC1CC1C3CCC4=CC(=O)C=C[C@@]4(C)[C@]3(F)C(O)C[C@]12C (stereo partly specified) 11.2 µM
CCC(=O)O[C@@]1(C(=O)CCl)C(C)CC2C3CCC4=CC(=O)C=C[C@@]4(C)[C@]3(F)C(O)C[C@]21C (stereo partly specified) 3.98 µM
CO[C@]12C(COC(N)=O)C3=C(C(=O)C(C)=C(N)C3=O)N1CC1NC12 (stereo partly specified) 0.708 µM
COC1OC(CO)C(OC2OC(C(=O)O)C(OC3OC(COS(=O)(=O)O)C(OC4OC(C(=O)O)C(OC5OC(CO)C(OC6OC(C(=O)O)C(OC7OC(COS(=O)(=O)O)C(OC8OC(C(=O)O)=C[C@H](O)C8OS(=O)(=O)O)C(O)C7NC(C)=O)[C@@H](O)C6O)C(O)C5NC(C)=O)[C@@H](O)C4O)C(O)C3NC(C)=O)[C@@H](O)C2O)C(O)C1NC(C)=O (stereo partly specified) 7.08 µM
COC1CC(O[C@H]2/C(C)=C/CC3CC(C[C@]4(CCC(C)C(C5CCCCC5)O4)O3)OC(=O)[C@H]3C=C(C)/C(=N/O)C4OC/C(=C\C=C\[C@@H]2C)[C@@]43O)OC(C)C1O (stereo partly specified) 12.6 µM

system: AA1029; experiment: as above; details: P. falciparum in erythrocytes, SYBR Green DNA, 72 h; series mostly up to 12.8 µM; activity, negative = inhibition: at the top concentration
Outline: as §1

activity, negative = inhibition, inactive:
CC1(C)S[C@H]2C(NC(=O)[C@@H](N)c3ccc(O)cc3)C(=O)N2[C@@H]1C(=O)O (stereo partly specified) 5.8% [at 28.7 µM]
CN(C)CCc1c[nH]c2ccc(CC3COC(=O)N3)cc12 (stereo unspecified) 8.71% [at 28.7 µM]
C[C@@]12CCC(=O)C=C1C=CC1C2CC[C@]2(C)C1CC[C@@]21CCC(=O)O1 (stereo partly specified) -6.96% [at 28.7 µM]
CC(C)Oc1ccc2c(=O)cc(-c3ccccc3)oc2c1 -6.73% [at 28.7 µM]
CCCCCCCCCc1ccc(OCCOCCOCCOCCOCCOCCOCCOCCOCCO)cc1 -28.9% [at 28.7 µM]
N[C@@H]1C(O)OC(CO)C(O)C1O (stereo partly specified) -10.5% [at 28.7 µM]
CC(=O)[C@]1(O)CCC2C3C=C(Cl)C4=CC(=O)C5CC5[C@@]4(C)C3CC[C@]21C (stereo partly specified) 3.04% [at 28.7 µM]
C[C@@]12C=CC(=O)C=C1CCC1C3CC(O)[C@@](O)(C(=O)CO)[C@]3(C)CC(O)[C@]12F (stereo partly specified) 12.3% [at 28.7 µM]
CCC1OC(=O)C(C)[C@@H](O[C@H]2C[C@@](C)(OC)C(O)C(C)O2)C(C)[C@@H](O[C@@H]2OC(C)CC(N(C)C)C2O)[C@@](C)(O)CC(C)C(=O)[C@@H](C)C(O)[C@]1(C)O (stereo partly specified) -0.792% [at 28.7 µM]
CC1C2CCC3C4CC=C5CC(N(C)C)CC[C@@]5(C)C4CC[C@@]32CN1C (stereo partly specified) 8.24% [at 28.7 µM]
CCC(C)C(=O)OC1CC(O)C=C2C=CC(C)C(CCC(O)CC(O)CC(=O)O)C21 (stereo unspecified) -2.68% [at 28.7 µM]
OCC1OC(n2cnc3c(=S)nc[nH]c32)C(O)C1O (stereo unspecified) -2.33% [at 28.7 µM]

Potency, active:
CCC(=O)O[C@@]1(C(=O)CCl)C(C)CC2C3CCC4=CC(=O)C=C[C@@]4(C)[C@]3(F)C(O)C[C@]21C (stereo partly specified) 10 µM
CO[C@]12C(COC(N)=O)C3=C(C(=O)C(C)=C(N)C3=O)N1CC1NC12 (stereo partly specified) 2 µM
